Screens (PubChem BioAssay)
An excerpt weighted towards active compounds, which were near 1.5% of everything screened.
Bcl-xL primary – inhibitors of human Bcl-xL, primary screen, biochemical, fluorescence polarization, HTS | Bcl-2-like protein 1 (Homo sapiens), Q07817 | GST-Bcl-xL / FITC-Bim BH3 peptide fluorescence polarization | inhibition, % at 10.9 µM | actives 0.7% (n = 320,000);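 active = inhibition above the mean of all tested compounds plus 3 SD, cutoff set per campaign, cut at about 30% in these data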;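 also: inhibitors lower millipolarization by displacing the labeled peptide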
MEX-5 binding – MEX-5 zinc finger RNA-binding disruptors – biochemical, C. elegans, fluorescence polarization, MLPCN library, primary screen; Zinc finger protein mex-5 (Caenorhabditis elegans), Q9XUB2; MEX-5/FITC-TCR2 RNA binding; active compounds read low; activity score (negative = inhibition of binding), % at 10 µM; actives 0.38% (n = 300,000);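 active = inhibition past about -25% in most replicates, and total fluorescence under double the plate's negative control median, limit read from the data; inconclusive = replicates evenly split on the limit, or fluorescence at least double controls; inactive = too little inhibition in most replicates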
eLon inh – inhibitors of E. coli Lon protease, primary screen, biochemical, fluorescence polarization. P0A9M0. purified E. coli Lon protease. inhibition, % at 7.94 µM. actives 0.42% (n = 360,000). AID 602123, 2011; in the data active = inhibition above about 13%, passing the limit was not always enough
Target sequence (P0A9M0 whole entry, looked up): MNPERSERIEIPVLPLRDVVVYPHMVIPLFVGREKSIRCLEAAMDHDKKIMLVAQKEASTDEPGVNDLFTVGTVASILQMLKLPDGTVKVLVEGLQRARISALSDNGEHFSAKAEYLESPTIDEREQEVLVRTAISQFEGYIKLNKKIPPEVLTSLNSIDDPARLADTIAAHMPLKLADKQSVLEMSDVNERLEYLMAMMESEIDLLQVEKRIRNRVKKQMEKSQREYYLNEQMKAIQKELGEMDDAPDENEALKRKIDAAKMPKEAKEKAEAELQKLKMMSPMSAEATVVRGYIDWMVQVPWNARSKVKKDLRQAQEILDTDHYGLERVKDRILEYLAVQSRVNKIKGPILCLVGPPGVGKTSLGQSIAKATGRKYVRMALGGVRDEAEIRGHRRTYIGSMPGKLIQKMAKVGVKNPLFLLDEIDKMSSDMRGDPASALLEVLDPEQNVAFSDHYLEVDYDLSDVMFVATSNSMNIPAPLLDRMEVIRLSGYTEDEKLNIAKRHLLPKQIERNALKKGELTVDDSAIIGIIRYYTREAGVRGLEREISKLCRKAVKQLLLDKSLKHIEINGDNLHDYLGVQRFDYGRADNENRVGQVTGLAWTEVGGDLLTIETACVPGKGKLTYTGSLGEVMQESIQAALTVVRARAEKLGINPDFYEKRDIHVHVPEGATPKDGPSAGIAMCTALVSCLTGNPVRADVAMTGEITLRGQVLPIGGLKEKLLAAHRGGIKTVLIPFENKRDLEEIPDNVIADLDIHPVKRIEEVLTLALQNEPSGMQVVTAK
GLD-1 TGE inh – GLD-1/TGE RNA complex disruptors, primary screen, biochemical, fluorescence polarization; actives 0.44% (n = 320,000); Female germline-specific tumor suppressor gld-1 (Caenorhabditis elegans), Q17339; inhibition, % at 5.96 µM; purified GLD-1 + fluorescein TGE RNA;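 active = percent inhibition above a per-plate cutoff, the plate mean of test compounds plus 3 SD, cut at about 30% in these data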
MCL1-BIM inh – inhibitors of MCL1 binding to BIM-BH3, primary screen, biochemical, fluorescence polarization; inhibition, % at 10.9 µM; actives 0.68% (n = 320,000); Induced myeloid leukemia cell differentiation protein Mcl-1 (Homo sapiens), Q07820; GST-MCL1 / FITC-Bim-BH3 fluorescence polarization;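 active = inhibition above the mean inhibition of all tested compounds plus 3 SD, set per campaign, cut at about 40% in these data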;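 also: higher means more loss of mP so more displacement of Bim peptide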
EBV gp42 block – Epstein-Barr virus gp42 inhibitors, primary screen, biochemical, uHTS, fluorescence polarization | actives 0.42% (n = 220,000) | inhibition, % (tested at 21.74 µM) | AID 1085, 2008 | Glycoprotein 42 (Epstein-Barr virus (strain AG876)), Q1HVG2 | Fluorescence polarization binding assay, mP read-out; in the data active = inhibition above about 50%
BCLXL inh confirm – Bcl-xL inhibitors blocking Bim BH3 binding, confirmation, counter-screen for MCL1 inhibitor project, biochemical, fluorescence polarization. shares compounds with MCL1-BIM inh. GST-Bcl-xL / FITC-Bim BH3 peptide FP binding. inhibition, % at 10.9 µM. actives 54% (n = 1,700);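 active = inhibition above a cutoff equal to the mean inhibition of all tested compounds plus 3 SD, cut at about 30% in these data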
MCL1 BIM confirm – inhibitors of MCL1 binding to BIM-BH3, confirmation, biochemical, fluorescence polarization, triplicate. shares compounds with MCL1-BIM inh. GST-MCL1 / FITC-Bim-BH3 fluorescence polarization. inhibition, % at 10.9 µM. actives 61% (n = 1,700);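 active = inhibition above the average of all tested compounds plus 3 SD, cut at about 40% in these data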
Of the large screens only hits and unclear results are named; the others gave an inactive call (follow-up assays come after a bar, where shown).

Clc1cccc2sc(N3CCCCC3)nc12	Bcl-xL primary 68.8, MCL1-BIM inh 58.4 | BCLXL inh confirm inactive | MCL1 BIM confirm inactive
Cc1ccc(C(=O)NCC(c2ccc(F)cc2)N2CCOCC2)cc1 (stereo unspecified)	none
Nc1cc2c(cc1[N+](=O)[O-])OCO2	MCL1-BIM inh 43.9 | BCLXL inh confirm 41.2 | MCL1 BIM confirm 78.0
CCN(CC(=O)NCc1cccs1)S(=O)(=O)c1ccc(F)cc1	none (no result: EBV gp42 block)
CC(=O)Nc1ccc(N/C=C2/CCCC2=O)cc1	MCL1-BIM inh 80.2 | BCLXL inh confirm inactive | MCL1 BIM confirm inactive
Cc1c(Cl)cnc(NC(=O)COC(=O)c2ccc([N+](=O)[O-])s2)c1Cl	Bcl-xL primary 41.5, MCL1-BIM inh 60.5 | BCLXL inh confirm 34.2 | MCL1 BIM confirm 47.9
CC/C(=N/Nc1ccc(Cl)cc1)c1cnnc(SC)n1	none (no result: MEX-5 binding)
CC1CCC(NC(=O)CCNS(=O)(=O)c2ccc3c(c2)CCC(=O)N3)CC1 (stereo unspecified)	none (no result: EBV gp42 block)
Cc1ccccc1-c1nn[nH]n1	none
COCCn1c(C)c(C)c(S(=O)(=O)c2ccccc2)c1N	Bcl-xL primary 68, MCL1-BIM inh 72 (no result: EBV gp42 block) | BCLXL inh confirm 44 | MCL1 BIM confirm 62
Nn1c(SCC(=O)NC2CCCCC2)nnc1-c1ccccc1F	none (no result: MEX-5 binding, EBV gp42 block)
CC1(C)Cc2c(sc3[nH]c(=S)n(Cc4ccco4)c(=O)c23)CO1	none
CCOC(=O)C(NCc1ccccc1OC)(NC(=O)c1ccccc1)C(F)(F)F (stereo unspecified)	none
Cc1ccc(C2=CC(c3ccccc3)n3ncnc3N2)cc1 (stereo unspecified)	none (no result: EBV gp42 block)
Clc1ccc(-c2nnc3sc(-c4ccc(Br)o4)nn23)c(Cl)c1	none
Cn1cnnc1Sc1nc2ccccc2nc1NS(=O)(=O)c1ccccc1	none
N#CC1=C(N)Oc2cc(N)ccc2C1c1ccc(F)cc1F (stereo unspecified)	Bcl-xL primary 54.7, MCL1-BIM inh 54.2 (no result: EBV gp42 block) | BCLXL inh confirm inactive | MCL1 BIM confirm inactive
COc1ccc(NC(=O)CSc2nc3c(sc4ccccc43)c(=O)n2CCCN2CCCC2)cc1	none (no result: EBV gp42 block)
COC(=O)CCCC1=CC2=CC(=O)C(C)(OC(=O)c3ccco3)C(=O)C2=CO1 (stereo unspecified)	Bcl-xL primary 67, MEX-5 binding -42, GLD-1 TGE inh 73, MCL1-BIM inh 88 (no result: eLon inh, EBV gp42 block) | BCLXL inh confirm 75 | MCL1 BIM confirm 110
Cc1cc(Cl)ccc1OCc1cn2cccnc2n1	none
CC(=O)OCC1=C(C(=O)O)N2C(=O)C(NC(=O)CCn3nc(C(F)(F)F)c(Br)c3C3CC3)C2SC1 (stereo unspecified)	MCL1-BIM inh 65 | BCLXL inh confirm inactive | MCL1 BIM confirm 96
CC(=O)c1c(N2CCOCC2)nc2ccc(Br)cc2c1-c1ccccc1	none
COc1ccccc1CCNC(=O)CCn1nc(C)c2c(C)n(-c3ccccc3)nc2c1=O	none (no result: EBV gp42 block)
C/C(N)=C(/C#N)C(=O)CSc1nnc(NC(C)C)s1	MCL1-BIM inh 51 | BCLXL inh confirm inactive | MCL1 BIM confirm 78
COc1cc2c3nnc(-c4ccc(F)cc4)c-3cn(Cc3cccc(F)c3)c2cc1OC	Bcl-xL primary 76.5, MEX-5 binding inconclusive, MCL1-BIM inh 85.0 | BCLXL inh confirm 82.2 | MCL1 BIM confirm 87.3
NC1=NC(=O)/C(=C/c2ccc(-c3ccc(S(N)(=O)=O)cc3)o2)S1	MEX-5 binding -40.1, MCL1-BIM inh 50.0 (no result: EBV gp42 block) | BCLXL inh confirm 40.7 | MCL1 BIM confirm inactive
CCOc1cc(Br)c(Br)c(C=Nc2ccc(NC(C)=O)cc2)c1O	Bcl-xL primary 31.1, MCL1-BIM inh 44.2, EBV gp42 block 131.2 | BCLXL inh confirm 71.0 | MCL1 BIM confirm 116.4
CN(CC(=O)Nc1ccccc1Cl)C(=O)COC(=O)C1CCN(c2ccc(C(F)(F)F)cn2)CC1	none (no result: EBV gp42 block)
O=C(O)c1cc(O)ccc1N=Nc1ccccc1	none
COc1cccc(C2C(C#N)=C(N)N(N(C)C)C3=C2C(=O)CC(C)(C)C3)c1OC (stereo unspecified)	none (no result: EBV gp42 block)
O=C1CC(c2ccco2)CC2=C1C=Nc1ccccc1N2 (stereo unspecified)	none
O=C(O)COc1ccccc1C(Nc1ccccn1)c1cc(Cl)c2cccnc2c1O (stereo unspecified)	MCL1-BIM inh 79 | BCLXL inh confirm inactive | MCL1 BIM confirm 89
CN(CC(=O)Nc1ccc(Cl)c(C(F)(F)F)c1)C(=O)c1ccc(OCC2CCCO2)cc1 (stereo unspecified)	none (no result: EBV gp42 block)
CCOCCCn1c(SCc2ccccc2)nnc1-c1ccncc1	none (no result: EBV gp42 block)
NS(=O)(=O)c1ccc(N=Nc2c[nH]c(=O)c(O)c2)cc1	Bcl-xL primary 129.5, MEX-5 binding -89.0, GLD-1 TGE inh 39.4, MCL1-BIM inh 163.0 | BCLXL inh confirm 169.4 | MCL1 BIM confirm 195.0
CC(C)CCN1CCN(Cc2ccsc2)CC1CCO (stereo unspecified)	none
CCOC(=O)c1c(NC(=O)CN2C(=O)C(=O)N(C(C)C)C2=O)sc(C)c1CC	none (no result: MEX-5 binding, EBV gp42 block)
